The other results are listed elsewhere or left out. No count for the full screen is at hand.
Molecular target: furin, P09958
Test: furin cleavage Z-score vs untreated control; higher = more cleavage, active = 3.5 or more, inactive = 1 or less, 8 variable residues between constant flanks
Protocol: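 Multiplexed peptide-cDNA fusion cleavage assay. 8-mer variable peptides flanked by constant Cys-Ala (N-term) and Ala-Gly-Asn-Ala-Ser-Ala-Ser-Ala (C-term) and conjugated to a cDNA oligonucleotide were bead-immobilised via the N-terminus. They were treated with purified furin at a 1:10 enzyme:substrate ratio in 50 mM HEPES pH 7.5, 1 mM CaCl2, 100 mM NaCl for 7.5, 15 or 30 min. Released cDNA was counted by next-generation sequencing, and log counts versus no-furin controls were lowess-adjusted and converted to robust Z-scores.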

Sequence of furin, P09958 (P09958 whole entry): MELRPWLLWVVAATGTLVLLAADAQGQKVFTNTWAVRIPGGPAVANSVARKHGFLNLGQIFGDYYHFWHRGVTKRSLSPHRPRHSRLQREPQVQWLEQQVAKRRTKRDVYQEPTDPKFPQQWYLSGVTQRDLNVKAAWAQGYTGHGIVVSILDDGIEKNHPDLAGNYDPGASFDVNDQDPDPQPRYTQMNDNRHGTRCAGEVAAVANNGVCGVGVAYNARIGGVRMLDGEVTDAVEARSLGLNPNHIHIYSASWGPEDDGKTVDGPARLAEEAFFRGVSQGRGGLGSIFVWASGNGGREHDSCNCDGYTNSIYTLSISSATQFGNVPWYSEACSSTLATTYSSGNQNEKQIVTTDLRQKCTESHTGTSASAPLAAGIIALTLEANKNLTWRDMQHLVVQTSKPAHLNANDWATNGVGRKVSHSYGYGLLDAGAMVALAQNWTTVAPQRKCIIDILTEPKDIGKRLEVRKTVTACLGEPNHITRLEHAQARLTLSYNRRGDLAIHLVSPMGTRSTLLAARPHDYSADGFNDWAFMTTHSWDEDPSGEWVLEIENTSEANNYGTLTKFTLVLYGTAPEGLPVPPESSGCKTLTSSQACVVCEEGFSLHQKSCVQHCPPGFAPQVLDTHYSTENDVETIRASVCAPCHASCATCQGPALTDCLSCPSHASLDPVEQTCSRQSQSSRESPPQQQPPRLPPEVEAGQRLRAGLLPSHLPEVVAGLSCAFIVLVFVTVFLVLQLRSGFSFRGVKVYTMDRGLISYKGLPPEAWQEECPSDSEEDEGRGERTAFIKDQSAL

Sequence	furin cleavage Z-score (7.5 min)	furin cleavage Z-score (15 min)	furin cleavage Z-score (30 min)
CASTPCSGHLAGNASASA [HC2536]	-0.918 (inactive)	-1.44 (inactive)	-0.11 (inactive)
CATDNRSRKRAGNASASA [FS-1658]	-0.57 (inactive)	0.304 (inactive)	-1.94 (inactive)
CAEVCTSTWVAGNASASA [HC2200]	-1.07 (inactive)	-0.375 (inactive)	0.694 (inactive)
CAAVEVDGAGAGNASASA [CS7]	0.521 (inactive)	0.0281 (inactive)	-2.24 (inactive)
CASLKRDVSLAGNASASA [FS-2473]	-0.763 (inactive)	0.0335 (inactive)	1.41
CASLKRQKRQAGNASASA [FS-502]	11.6 (active)	12.1 (active)	8.85 (active)
CAENPCHRPSAGNASASA [HC2341]	-0.397 (inactive)	1.48	0.0102 (inactive)
CAVQIVSTAAAGNASASA [HC690]	0.498 (inactive)	-1.18 (inactive)	-0.374 (inactive)
CAEVIKGGRHAGNASASA [HC852]	-2.02 (inactive)	-1.42 (inactive)	-1.4 (inactive)
CANLLRVFRQAGNASASA [FS-468]	0.426 (inactive)	-0.885 (inactive)	0.089 (inactive)
CAKQGVSKRHAGNASASA [FS-261]	2.25	2.44	3.51 (active)
CALLRRGKRHAGNASASA [FS-51]	11 (active)	10.8 (active)	8.35 (active)
CASDGRGKRHAGNASASA [FS-1277]	6.1 (active)	6.45 (active)	6.27 (active)
CALLRIPQAIAGNASASA [HC329]	-0.657 (inactive)	-1.81 (inactive)	-0.194 (inactive)
CALYRLGAVQAGNASASA [HC973]	0.321 (inactive)	-0.642 (inactive)	0.286 (inactive)
CALLRRPFRQAGNASASA [FS-1361]	2.8	1.06	3.65 (active)
CASSNVSVAHAGNASASA [HC1554]	-2.36 (inactive)	-0.374 (inactive)	-0.657 (inactive)
CADCEVVTSTAGNASASA [HC2300]	0.556 (inactive)	0.654 (inactive)	-0.729 (inactive)
CAQVCCSMSYAGNASASA [HC2002]	-0.191 (inactive)	-0.875 (inactive)	0.558 (inactive)
CAMEECSQELAGNASASA [HC1752]	0.357 (inactive)	-0.13 (inactive)	-0.468 (inactive)
CAVGIFRAAVAGNASASA [HC749]	-0.179 (inactive)	-0.141 (inactive)	0.209 (inactive)
CAARVCSCLWAGNASASA [HC525]	-1.84 (inactive)	-1.52 (inactive)	1.13

Sequence	furin cleavage Z-score (7.5 min)	furin cleavage Z-score (15 min)	furin cleavage Z-score (30 min)
CAEKEVPCHRAGNASASA [HC2454]	0.758 (inactive)	-0.375 (inactive)	1.43
CAHEGREKRHAGNASASA [FS-1630]	7.09 (active)	9.28 (active)	8.39 (active)
CALLRRQIRTAGNASASA [FS-1642]	6.82 (active)	8.8 (active)	8.78 (active)
CALLWRQEMGAGNASASA [HC1276]	1.14	0.0716 (inactive)	0.841 (inactive)
CAPTGREKRPAGNASASA [FS-75]	0.811 (inactive)	0.063 (inactive)	0.807 (inactive)
CATLRRYKRHAGNASASA [FS-964]	11.2 (active)	10.9 (active)	8.76 (active)
CADQRPYCWHAGNASASA [HC401]	0.793 (inactive)	-0.215 (inactive)	1.33
CAGIDPNIRTAGNASASA [HC797]	-1.41 (inactive)	-0.301 (inactive)	-1.74 (inactive)
CAETPCHRPSAGNASASA [HC2338]	-0.427 (inactive)	-0.0389 (inactive)	1
CAEILLGPADAGNASASA [HC665]	0.796 (inactive)	-1.29 (inactive)	0.764 (inactive)
CATEMEECSQAGNASASA [HC1798]	1.39	-0.469 (inactive)	-0.647 (inactive)
CAEVVTSTWQAGNASASA [HC2262]	0.0156 (inactive)	-1.35 (inactive)	-0.305 (inactive)
CAQRRRQRRPAGNASASA [FS-1557]	0.0891 (inactive)	-1.68 (inactive)	0.0903 (inactive)
CAMKNRFLRSAGNASASA [FS-1645]	7.49 (active)	7.31 (active)	7.79 (active)
CAQRRRQLRSAGNASASA [FS-1254]	9.6 (active)	10.8 (active)	7.49 (active)
CANRCRMLRSAGNASASA [FS-469]	2.76	3.91 (active)	2.25
CASRCRFLRSAGNASASA [FS-1086]	4.82 (active)	4.36 (active)	4.8 (active)
CAEVEVPCHRAGNASASA [HC2450]	1.03	0.836 (inactive)	1.62
CACVPCHRPSAGNASASA [HC2320]	-1.73 (inactive)	2.15	-0.71 (inactive)
CAGGPLTNSRAGNASASA [HC1502]	-0.097 (inactive)	1.45	0.841 (inactive)
CAENVVCCSMAGNASASA [HC2141]	-0.000681 (inactive)	-0.718 (inactive)	1.03

Source: the supplement of paper PMC3545927
